Records with an inconclusive call do not appear. Activity calls are given as the source filed them. Calls follow the shape of the dose curve; as a rule, active = well fitted inhibition curve with a large enough effect; inconclusive = small, poorly fitted or top-dose-only effect; inactive = flat fitted curve, though single readings scatter. Square brackets hold non-standard residues; d marks the D form. Peptide text beside a SMILES is read from it. pGlu = O=C1CC[C@@H](C(=O)O)N1
What was measured:
[1] = biological target: Phospholipid hydroperoxide glutathione peroxidase GPX4 (Homo sapiens) (UniProt P36969); assay: Primary qHTS Assay for Inhibitors of Recombinant Selenoprotein Glutathione Peroxidase 4 (GPX4) (AID 1845192); also: nearly all actives have a fitted effect of over 65% in size
Procedure, shortened: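 NADPH consumption, followed by fluorescence at 340/450 nm between 0 and 15 min, reports GPX4 activity via coupled glutathione reductase (100 nM). Enzyme 200 nM was pre-exposed to compound 30 min; 0.5 mM cumene hydroperoxide and 1 mM GSH served as substrates.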

[2] = biological target: Luciferin 4-monooxygenase (Photinus pyralis) (UniProt P08659); assay: Biochemical firefly luciferase enzyme assay for NPC (AID 624030);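 also: purified P. pyralis luciferase at 10 nM with luciferin and ATP substrate; 0% = DMSO and -100% = full luciferase inhibition by PTC124 control; nearly all actives have a fitted effect of over 70% in size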
Procedure, shortened: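 Direct inhibition of firefly luciferase enzyme (10 nM final, 50 mM Tris Acetate) assessed by luminescence within 5 minutes. Percent activity scaled between DMSO and PTC124 positive control, with concentration-effect curves classified by fit quality and response.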

[3] = biological target: Glutathione peroxidase 1 (Homo sapiens) (UniProt P07203); assay: Primary qHTS Assay for Inhibitors of Recombinant Selenoprotein Glutathione Peroxidase 1 (GPX1) (AID 1845191); also: % is scaled to controls: 0 for no effect and ±100 for the full control effect; nearly all actives have a fitted effect of over 65% in size
Procedure, shortened: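 10 nM GPX1 + cpd, 30 min RT; start w/ 1 mM GSH, 0.5 mM cumene hydroperoxide, 0.5 mM NADPH, 100 nM GR, 0.01% BSA; buffer 50 mM Tris-HCl pH 7.5, 2 mM EDTA, 150 mM NaCl; Fl 340/450, 0 & 15 min.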

[4] = qHTS profiling for inhibitors of Plasmodium falciparum proliferation (AID 504749); also: potency is read from the fitted curve at half-maximal effect;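 as to activity, negative = inhibition: 0% = DMSO vehicle and full inhibition = artemisinin control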; as to all read-outs here: nearly all actives have a fitted effect of over 60% in size; conditions: P. falciparum in erythrocytes, SYBR Green DNA, 72 h; for activity, negative = inhibition: at 28.7 µM (top of the series)
Procedure, shortened: (§1)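 Infected RBCs, 0.3% parasitemia/2.5% Hct final; cpd 72 h, 37 C, 5% CO2; lysis buffer with saponin/triton/SYBR Green I, o/n RT dark; FI 485/535; norm. to artemisinin (0.29 uM) and DMSO.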

AS120 = assay: as above; conditions: P. falciparum in erythrocytes, SYBR Green DNA, 72 h; series mostly up to 28.7 µM
Procedure, shortened: as §1

ATS189 = assay: as above; conditions: P. falciparum in erythrocytes, SYBR Green DNA, 72 h; series mostly up to 28.7 µM
Procedure, shortened: as §1

CP192 = assay: as above; conditions: P. falciparum in erythrocytes, SYBR Green DNA, 72 h; series mostly up to 28.7 µM
Procedure, shortened: as §1

CP194 = assay: as above; conditions: P. falciparum in erythrocytes, SYBR Green DNA, 72 h; series mostly up to 28.7 µM
Procedure, shortened: as §1

CP247 = assay: as above; conditions: P. falciparum in erythrocytes, SYBR Green DNA, 72 h; series mostly up to 28.7 µM
Procedure, shortened: as §1

CP262 = assay: as above; conditions: P. falciparum in erythrocytes, SYBR Green DNA, 72 h; series mostly up to 28.7 µM
Procedure, shortened: as §1

CP269 = assay: as above; conditions: P. falciparum in erythrocytes, SYBR Green DNA, 72 h; series mostly up to 28.7 µM
Procedure, shortened: as §1

CP297 = assay: as above; conditions: P. falciparum in erythrocytes, SYBR Green DNA, 72 h; series mostly up to 28.7 µM
Procedure, shortened: as §1

CP315 = assay: as above; conditions: P. falciparum in erythrocytes, SYBR Green DNA, 72 h; series mostly up to 28.7 µM
Procedure, shortened: as §1

CP329 = assay: as above; conditions: P. falciparum in erythrocytes, SYBR Green DNA, 72 h; series mostly up to 28.7 µM
Procedure, shortened: as §1

DIV17 = assay: as above; conditions: P. falciparum in erythrocytes, SYBR Green DNA, 72 h; series mostly up to 28.7 µM
Procedure, shortened: as §1

GB4 = assay: as above; conditions: P. falciparum in erythrocytes, SYBR Green DNA, 72 h; series mostly up to 28.7 µM
Procedure, shortened: as §1

HB3 = assay: as above; conditions: P. falciparum in erythrocytes, SYBR Green DNA, 72 h; series mostly up to 28.7 µM
Procedure, shortened: as §1

CP291 = assay: as above; conditions: P. falciparum in erythrocytes, SYBR Green DNA, 72 h; series mostly up to 28.7 µM
Procedure, shortened: as §1

CP335 = assay: as above; conditions: P. falciparum in erythrocytes, SYBR Green DNA, 72 h; series mostly up to 28.7 µM
Procedure, shortened: as §1

Sequence of Luciferin 4-monooxygenase (Photinus pyralis) (P08659 whole entry, looked up): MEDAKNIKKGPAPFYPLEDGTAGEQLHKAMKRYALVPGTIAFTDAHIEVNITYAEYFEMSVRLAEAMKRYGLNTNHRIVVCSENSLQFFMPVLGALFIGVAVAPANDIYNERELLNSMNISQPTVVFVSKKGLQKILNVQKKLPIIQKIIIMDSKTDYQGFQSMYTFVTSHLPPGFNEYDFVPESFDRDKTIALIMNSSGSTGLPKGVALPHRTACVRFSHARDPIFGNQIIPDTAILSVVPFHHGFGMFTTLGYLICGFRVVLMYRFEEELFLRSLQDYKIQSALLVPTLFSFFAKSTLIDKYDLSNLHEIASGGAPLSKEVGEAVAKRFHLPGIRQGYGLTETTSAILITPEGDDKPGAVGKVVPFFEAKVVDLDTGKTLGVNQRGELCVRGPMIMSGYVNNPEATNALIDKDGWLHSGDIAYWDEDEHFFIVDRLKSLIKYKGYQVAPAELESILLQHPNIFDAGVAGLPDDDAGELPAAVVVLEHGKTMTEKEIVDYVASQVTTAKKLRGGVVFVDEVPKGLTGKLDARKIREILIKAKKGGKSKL
Sequence of Glutathione peroxidase 1 (Homo sapiens) (P07203 whole entry, looked up): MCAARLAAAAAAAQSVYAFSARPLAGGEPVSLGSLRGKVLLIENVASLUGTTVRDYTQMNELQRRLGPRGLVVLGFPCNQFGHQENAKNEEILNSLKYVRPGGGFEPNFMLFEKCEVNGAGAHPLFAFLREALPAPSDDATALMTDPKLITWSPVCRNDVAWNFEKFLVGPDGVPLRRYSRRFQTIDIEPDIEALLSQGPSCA
Sequence of Phospholipid hydroperoxide glutathione peroxidase GPX4 (Homo sapiens) (P36969 whole entry, looked up): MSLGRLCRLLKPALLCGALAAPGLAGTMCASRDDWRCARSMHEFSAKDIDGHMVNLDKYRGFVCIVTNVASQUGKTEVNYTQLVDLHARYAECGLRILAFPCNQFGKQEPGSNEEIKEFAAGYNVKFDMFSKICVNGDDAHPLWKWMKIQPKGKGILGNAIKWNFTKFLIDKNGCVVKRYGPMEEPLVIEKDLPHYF

CC(C)C[C@H](NC(=O)[C@@H](Cc1c[nH]c2ccccc12)NC(=O)[C@H](Cc1ccc(O)cc1)NC(=O)[C@H](CO)NC(=O)[C@H](Cc1c[nH]c2ccccc12)NC(=O)[C@H](Cc1cnc[nH]1)NC(=O)[C@@H]1CCC(=O)N1)C(=O)N[C@@H](CCCN=C(N)N)C(=O)N1CCC[C@H]1C(=O)NCC(N)=O
inactive: Potency [1]

CCNC(=O)[C@H]1CCCN1C(=O)[C@H](CCCN=C(N)N)NC(=O)[C@H](CC(C)C)NC(=O)[C@H](CC(C)C)NC(=O)[C@@H](Cc1ccc(O)cc1)NC(=O)[C@H](CO)NC(=O)[C@@H](Cc1c[nH]c2ccccc12)NC(=O)[C@H](Cc1cnc[nH]1)NC(=O)[C@@H]1CCC(=O)N1 ([pGlu]H[dW]S[dY]LLR[dP]-NHEt)
inactive: Potency [2] | Potency [3]

CC(C)CN(C[C@@H](O)[C@H](Cc1ccccc1)NC(=O)O[C@H]1CCOC1)S(=O)(=O)c1ccc(N)cc1
inactive: Potency [2] | Potency [3] | Potency [1] | activity, negative = inhibition ([4]; parasite line A) -4.85% | activity, negative = inhibition ([4]; parasite line B) -24.9% | Potency (AS120) | Potency (ATS189) | Potency (CP192) | Potency (CP194) | Potency (CP247) | Potency (CP262) | Potency (CP269) | Potency (CP297) | Potency (CP315) | Potency (CP329) | Potency (DIV17) | Potency (GB4) | Potency (HB3)

CC(=O)O[C@@]12CO[C@@H]1C[C@H](O)[C@@]1(C)C(=O)[C@H](O)C3=C(C)[C@@H](OC(=O)C(O)[C@@H](NC(=O)OC(C)(C)C)c4ccccc4)C[C@@](O)([C@@H](OC(=O)c4ccccc4)[C@H]21)C3(C)C (stereo not given in full)
active: Potency ([4]; parasite line A) 31.6 nM | Potency ([4]; parasite line B) 28.2 nM | Potency (AS120) 28.2 nM | Potency (ATS189) 35.5 nM | Potency (CP192) 26.9 nM | Potency (CP194) 67.5 nM | Potency (CP247) 39.8 nM | Potency (CP262) 33.8 nM | Potency (CP269) 42.6 nM | Potency (CP291) 37.9 nM | Potency (CP297) 95.3 nM | Potency (CP315) 33.8 nM | Potency (CP329) 33.8 nM | Potency (CP335) 21.3 nM | Potency (DIV17) 1350 nM | Potency (GB4) 30.1 nM | Potency (HB3) 79.4 nM
inactive: Potency [2] | Potency [3]

— PubChem BioAssay (NCATS)
